Source: PubChem BioAssay
Rows were chosen to be rich in hits. Some 2.8% of all compounds tested hit in one or more screens of this group.
PI5P4K alpha inh = inhibitors of human PI5P4K alpha; AID 652105; P48426; max response, %; PI5P4Kalpha enzyme, ADP-Glo luminescence, 60 min; hits give low values; 330,000 compounds, 1.2% hits; active = max response of -50% or lower; inconclusive = between -30% and -50%; inactive = -30% or higher; note: value at the top dose of about 77 µM; % is set by controls: 0 for no effect and ±100 for the full control effect
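PI5P4Kalpha ADP-Glo assay; 5 microM ATP final; 60 min RT reaction; HEPES pH 7.4/EGTA/CHAPS, 5% DMSO; controls lacking substrate or enzyme; luminescent end-point.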
POLK inh = blocks human DNA polymerase kappa activity. purified Pol kappa, fluorescent DNA synthesis assay, 10 min. Potency, µM (titrated, usually from 107 µM), inactives show top-dose activity, negative = inhibition, hits mostly inhibitors. 400,000 compounds, 0.53% hits; note: potency is the fitted concentration of half-maximal effect; % is set by controls: 0 for no effect and ±100 for the full control effect
Target sequence (Q9UBT6 whole entry, looked up): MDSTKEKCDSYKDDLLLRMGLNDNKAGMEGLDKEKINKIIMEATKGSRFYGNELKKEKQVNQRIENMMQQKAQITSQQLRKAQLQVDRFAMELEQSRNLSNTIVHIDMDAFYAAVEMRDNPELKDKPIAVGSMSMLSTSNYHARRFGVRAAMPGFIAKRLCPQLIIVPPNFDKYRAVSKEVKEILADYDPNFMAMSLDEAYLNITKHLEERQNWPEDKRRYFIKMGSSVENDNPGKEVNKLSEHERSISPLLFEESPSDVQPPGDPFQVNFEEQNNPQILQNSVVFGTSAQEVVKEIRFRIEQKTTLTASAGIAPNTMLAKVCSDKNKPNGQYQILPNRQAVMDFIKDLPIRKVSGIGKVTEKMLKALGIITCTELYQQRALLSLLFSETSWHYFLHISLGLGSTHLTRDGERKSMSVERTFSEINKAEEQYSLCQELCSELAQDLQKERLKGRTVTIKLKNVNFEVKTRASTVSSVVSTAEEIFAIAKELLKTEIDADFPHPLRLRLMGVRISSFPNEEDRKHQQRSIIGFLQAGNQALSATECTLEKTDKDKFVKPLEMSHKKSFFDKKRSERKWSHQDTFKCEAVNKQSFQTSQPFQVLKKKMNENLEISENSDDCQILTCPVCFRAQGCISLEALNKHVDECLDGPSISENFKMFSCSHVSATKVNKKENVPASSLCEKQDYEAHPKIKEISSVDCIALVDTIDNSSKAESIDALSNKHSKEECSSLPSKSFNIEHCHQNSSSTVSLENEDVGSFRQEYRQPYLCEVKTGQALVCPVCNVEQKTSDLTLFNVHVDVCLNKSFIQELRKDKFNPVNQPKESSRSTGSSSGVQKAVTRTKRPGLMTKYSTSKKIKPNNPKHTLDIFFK
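50 nM final substrate added after 15 min RT preincubation of 10 nM Pol kappa with compound; fluorescence read at 0 and 10 min.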
WRN helicase inh = WRN helicase (human) inhibition | Q14191 | WRN helicase unwinding, fluorescent forked duplex, kinetic | Potency, µM (top dose mostly 114 µM), inactives show at the highest dose activity change, negative = inhibition, actives largely listed as inhibitors | 360,000 compounds, 0.46% hits | AID 651768; note: potency is the fitted concentration of half-maximal effect; % is set by controls: 0 for no effect and ±100 for the full control effect; nearly all actives have a fitted effect of over 55% in size
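Kinetic fluorescence helicase assay: unwinding of a quenched forked DNA duplex (100 nM final) with 2 mM ATP final raises red fluorescence (525/598 nm). Compounds sat 15 min at room temperature with 20 nM WRN beforehand.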
POLB inh = DNA polymerase beta (human) inhibition; Pol beta primer extension/strand displacement, fluorescence kinetic; Potency, µM (highest dose often 114 µM), for inactives: top-dose activity change, negative = inhibition, hits mostly inhibitors; 340,000 compounds, 1.3% hits; AID 485314; note: potency is the fitted concentration of half-maximal effect; % is set by controls: 0 for no effect and ±100 for the full control effect
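Kinetic readout of DNA synthesis with strand displacement by Pol beta. Compound and 10 nM enzyme sit 15 min at room temperature; 50 nM substrate starts the reaction, read immediately and at 10 min.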
POLH inh = inhibitors of human DNA polymerase eta; Q9Y253; recombinant Pol eta, fluorescent DNA replication assay; Potency, µM (top dose mostly 114 µM), for inactives: at the highest dose activity change, negative = inhibition, most hits filed as inhibitors; 390,000 compounds, 1.2% hits; AID 588591; note: potency is the fitted concentration of half-maximal effect; % is set by controls: 0 for no effect and ±100 for the full control effect
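Pol eta at 10 nM preincubated with compounds 15 min at room temperature; reaction started with fluorescent substrate (50 nM final) and read kinetically at 0 and 10 min.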
Pol iota inh = DNA polymerase iota (human) inhibition; 390,000 compounds, 1% hits; Potency, µM (highest dose often 115 µM), for inactives: top-dose activity, negative = inhibition, hits mostly inhibitors; Pol iota fluorescent replication assay, 10 min; AID 588590; note: potency is the fitted concentration of half-maximal effect
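Fluorescent replication assay read twice, at 0 min and 10 min after adding 50 nM (final) substrate. Enzyme (10 nM) and compounds were first incubated 15 min at room temperature; enzyme-free buffer wells were negative controls.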
* marks the source's active call; other numbers are inactive results; ? = inconclusive; / = not tested or not shown; [ ] = remark or other dose. Unless noted, calls come from the whole dose curve; as a rule, active = well fitted curve in the direction sought with a large enough effect; inconclusive = small, poorly fitted or top-dose-only effect, or another doubt; inactive = no such curve, though single readings can be large; an effect the other way counts as inactive or inconclusive.

SMILES | PI5P4K alpha inh | POLK inh | WRN helicase inh | POLB inh | POLH inh | Pol iota inh
CCc1cc(OCCCSc2nc(C)cc(=O)[nH]2)ccc1Cl | / | -2% | 5% | ? | -20% | 3%
Cc1nc(NCCc2ccc(S(N)(=O)=O)cc2)c2c3c(sc2n1)CCC3 | / | -13% | -16% | -22% | -4% | -8%[58.9 µM]
COc1ccc(N2Cc3cccc(C(=O)Nc4ccc(C)c(C)c4)c3C2=O)cc1 | / | -27% | / | 11µM* | -24% | ?
CN1CCN(CCCNc2nc3ccccc3c3nc(-c4ccccc4)nn23)CC1 | -4 | -2% | 2% | / | 9% | 18%
CC1=Nc2ccccc2/C1=C\c1nc(-c2ccc(C(F)(F)F)cc2)oc1O | / | -13% | ? | 16% | 55% | 8.9µM*
O=c1c2cc(F)ccc2sn1-c1ccc(F)cc1 | -90* | -16% | -1% | / | 9% | -11%
Cc1cnc(/C=C/c2ccc(N(C)C)cc2)cn1 | / | 0% | / | / | / | 2%
O=C(O)CCc1ccc(-c2cccs2)n1NC(=O)c1ccc(O)cc1 | / | ? | -17%[57.1 µM] | ? | 89µM* | ?
Cc1cc(NC(=O)C(C)Sc2nnc(NCc3ccco3)s2)no1 (stereo not drawn) | -14 | -15% | -11% | / | ? | 40µM*
CC(C)CC1C(C#N)=C(N)Oc2n[nH]c(-c3cccs3)c21 (stereo not drawn) | / | -5% | -19% | 0% | -14% | ?
O=C1/C(=C\c2ccc(Br)o2)Cc2ccccc21 | 6 | -9% | -35%[57.1 µM] | 40µM* | ? | ?
S=C(Nc1ccccn1)c1ccccn1 | -95* | -8% | ? | -3% | -13% | 4%
Cc1ccccc1Cn1ccc(NC(=O)c2cc3ncc(Br)cn3n2)n1 | -2 | -2% | -7% | 20µM* | -3% | 12%
O=C(OCc1ccc(F)cc1)c1cc(S(=O)(=O)N2CCCCC2)ccc1N1CCOCC1 | 0 | 3% | -5% | / | -18% | 31%
Cc1cc(NS(=O)(=O)c2ccc(Nc3nc(-c4sc(N)nc4C)cs3)cc2)no1 | 136 | 25µM* | 25µM* | -9% | 10µM* | 3.2µM*
Cc1cc(Nc2ccccc2Cl)n2nc(-c3ccco3)nc2n1 | / | 0%[60.1 µM] | / | 6% | 7% | 14%
Cn1ncc(C#N)c1/N=C/N1CCCC1 | 0 | 7% | 1% | 89µM* | -6% | -4%
Cc1cccc(Cn2ccn(Cc3ccc(Cl)cc3)c(=O)c2=O)c1 | / | -2% | / | 25µM* | 20% | 7%
Cc1ccc(C)c(NC(=O)CN2C(=O)C3CC=CCC3C2=O)c1 (stereo not drawn) | -12 | / | 0% | / | -2% | /
N#CC1=C(N)Oc2cc(O)c(Cl)cc2C1c1ccccc1F (stereo not drawn) | -64* | -8% | -9% | -11% | -14% | -1%
CCCOc1c(Br)cc(C(=O)OCc2cc(=O)n3ccsc3n2)cc1OC | -5 | -14% | 6% | / | 10% | -19%
CC1=Nc2ccccc2/C1=C/c1c(C)[nH]c2ccccc12 | ? | -7% | 4% | / | -12% | 52%
CC(=O)NN1C(=O)/C(=C\c2ccc(Br)o2)SC1=S | -2 | ? | -17%[57.1 µM] | 28µM* | 25µM* | ?
CCN1CCN(Cc2ccc(NC(=O)c3cc(NC(=O)c4cc(-c5ccc(OC)cc5)n[nH]4)cc(OC)c3)cc2C(F)(F)F)CC1 | -67* | 1% | 1% | -2% | -16% | 3%
Cc1nc(N2CCC(C)CC2)c2c(C)c(C(=O)Nc3cccc(C(F)(F)F)c3)sc2n1 | 24 | -27% | -28% | 0% | -12% | 19%
SMILES | PI5P4K alpha inh | POLK inh | WRN helicase inh | POLB inh | POLH inh | Pol iota inh
COc1ccc(NC(=O)C(=O)NCc2ccco2)c(OC)c1 | / | 7% | / | 0% | 2% | -16%
O=C(N/N=C/c1c[nH]c2ccccc12)c1cccc(O)c1 | -4 | -5%[60.1 µM] | -3% | -9% | -19% | 12%
O=C(CCNS(=O)(=O)c1ccc2c(c1)CCN2C(=O)C1CC1)N1CCN(c2ccc(F)cc2)CC1 | / | -2%[60.1 µM] | / | -3% | -18% | ?
CC(C)(C)OC(=O)N1CCc2onc(-c3ccc(N)cc3)c2C1=O | -7 | / | 0% | / | 2% | /
Cc1ccc(NC(=O)C2CCCN2S(=O)(=O)c2ccc3nc(-c4ccccc4)[nH]c3c2)cc1F (stereo not drawn) | / | ? | / | ? | 79µM* | ?
O=C(Nc1nc(-c2cccs2)cs1)c1ccc([N+](=O)[O-])o1 | ? | -13% | -13%[11.6 µM] | / | 79µM* | ?
CC(C)n1c(CNC(=O)c2ccccc2F)nnc1SCC(=O)NC1CCCCC1 | -71* | -8% | -13% | / | -10% | ?
COCc1cc(C)nc(SCC(=O)c2ccc(O)c(O)c2)c1C#N | / | ? | ? | ? | 45µM* | 22µM*
Cc1ccc(OCc2nc(-c3ccc(C(=O)NCCc4ccc(S(N)(=O)=O)cc4)cc3)oc2C)cc1 | / | 3% | / | 30% | 5% | 79µM*
O=c1[nH]c(C2CC2)nc2sc3c(c12)CCCC3 | 3 | -5% | 1% | ? | -24% | 16%
O=C(COc1ccc(Cl)cc1)N1CCN(S(=O)(=O)c2cc(F)ccc2F)CC1 | -26 | / | -5% | / | -9% | /
COc1ccc(/C=N/NC(=O)c2cccc(C(=O)N/N=C/c3ccc(OC)c(OC)c3)n2)cc1OC | -1 | -13% | 2% | -11% | -7% | -10%
CCN(CC)C(=O)NC1CCCCCCC1 | -4 | 3%[60.1 µM] | 7% | -1% | 1% | 14%
COc1ccc(-n2ccn(CC(=O)Nc3ccc(OC)cc3OC)c(=O)c2=O)cc1 | 1 | 11% | 4% | 3% | -9% | -11%
O=C1c2c(O)cc(O)cc2O[C@@]12c1c(cc(O)c3c1O[C@H](c1ccc(O)cc1)[C@@H](O)C3)O[C@@H]2c1ccc(O)cc1 | -22 | ? | -10%[11.6 µM] | -11% | -19% | ?
Cc1nc(N=Nc2cc([N+](=O)[O-])ccc2Cl)c(COP(=O)(O)O)c(C=O)c1O | / | 27µM* | / | / | / | /
CC(C)Sc1oc(-c2ccco2)nc1S(=O)(=O)c1ccc(F)cc1 | / | ? | ? | 28µM* | 71µM* | ?
O=[N+]([O-])c1ccc(N=Nc2c(O)[nH]c3ccc(F)cc23)cc1 | -4 | -2% | -8% | 50µM* | ? | 28%
CC(/C=N/NC(=O)c1ccc(Br)cc1)=C\c1ccccc1 | / | 1%[60.1 µM] | -22% | 22µM* | -11% | ?
COc1ccc(NS(=O)(=O)c2cccc(C(=O)NN=Cc3cc(Br)c(O)c(Br)c3)c2)cc1 | -50* | ? | ? | / | 45µM* | 16µM*
Cc1csc(=O)n1CC(=O)OCc1nnc(-c2ccc([N+](=O)[O-])cc2)o1 | 2 | 9% | 0% | / | -7% | 36%
CCc1ccccc1NC(=O)CSc1nncn2c1cc1oc(C)cc12 | / | -19% | / | 17% | -8% | 8%
O=C1c2[nH]c3ccccc3c2CC1N1C(=O)c2ccccc2C1=O (stereo not drawn) | 3 | / | -14% | / | -20% | /
